Assay outcomes as filed in PubChem.
Compounds with a hit are over-represented: about 13% of the library has one in this group of screens.
USP30 inh: inhibitors of human USP30 deubiquitinase. inhibition, % at 25 µM. AID 1645860. 47,000 tested, 5.3% active. purified USP30, Ub-rhodamine cleavage fluorescence
USP8 block: inhibitors of human USP8 deubiquitinase; P40818; purified USP8, Ub-rhodamine cleavage fluorescence, 30 min; inhibition, % at 20 µM; 47,000 tested, 4.2% active; AID 1645853
USP17 block: human USP17-like deubiquitinase inhibition. A8MUK1. purified USP17, Ub-rhodamine cleavage fluorescence, 3 h. inhibition, % at 50 µM. 47,000 tested, 6.5% active
USP28 block: blocks human USP28 ubiquitin-rhodamine cleavage | purified USP28, Ub-rhodamine cleavage fluorescence, 30 min | inhibition, % at 25 µM | 47,000 tested, 3% active | AID 1645857
OTUD3 inh: inhibitors of human OTUD3 deubiquitinase; Q5T2D3; purified OTUD3, Ub-rhodamine fluorescence, 2 h; inhibition, % at 25 µM; 47,000 tested, 0.7% active; AID 1645858
* marks the source's active call; other numbers are inactive results; / = no result given. Rule as the data show it: active = inhibition above about 30%; inactive = the rest.

SMILES	USP30 inh	USP8 block	USP17 block	USP28 block	OTUD3 inh
CC(C)NS(=O)(=O)c1ccc(CCC(=O)Nc2ccc(Oc3ccccc3)cc2)cc1	29.9	13.0	10.3	29.2	12.5
O=C(Nc1ccc(F)cc1)Nc1ccc(NC(=O)c2ccccc2O)cc1	-12.9	52.0*	33.8*	-3.0	0.2
Cc1occc1-c1nnc(SCC(=O)Nc2ccc3[nH]c(=O)[nH]c3c2)n1C	-13.5	-29.9	44.7*	-1.9	-10.2
CS(=O)(=O)CS(=O)(=O)Oc1ccc(Cl)c(Cl)c1	-3.4	5.0	-0.1	-15.8	1.8
Cc1nc(-c2ccc3c(c2)CCN3C(=O)Cc2cccc(F)c2)no1	13.3	21.1	18.0	19.4	13.6
c1cnn(CC2CCCN2Cc2nc(-c3ccoc3)no2)c1 (configuration not stated)	-103.5	-17.2	/	-27.3	-31.5
CC1(C)CC(=O)C2=C(C1)Nc1ccccc1N(C(=O)Cc1ccccc1)C2c1ccc(Cl)cc1 (configuration not stated)	29.2	2.1	49.1*	19.3	17.0
O=c1cc(NC2CCCCC2)n(-c2ccccc2)c(=O)n1-c1ccccc1	3.9	-5.3	1.5	-2.0	0.0
COc1ccnc2c1c(=O)n(CC(=O)N1CCCCCC1)c(=O)n2C	4.1	8.1	9.1	-2.7	3.1
O=C(CN1CCN(S(=O)(=O)c2ccc3c(c2)OCCCO3)CC1)N1CCCc2ccccc21	11.6	0.1	-1.9	1.1	0.8
Cc1nc2ccccc2n1CC(=O)OCc1cccc(Cl)c1	-3.6	-39.3	8.1	0.0	-7.0
CCN(CC)S(=O)(=O)c1ccc2[nH]c(=O)cc(C(=O)Nc3ccc4c(c3)OCO4)c2c1	-29.1	59.5*	-22.8	-2.3	0.1
Cc1ccc(-n2nnc(C(=O)Nc3ccc(F)cc3)c2C)cc1C	14.3	4.1	0.1	1.6	-0.9
C=C[C@@]1(C)CC[C@@]2(C)[C@@H](CC[C@]3(C)C(C)=C(O)C(=O)C[C@H]23)C1	37.4*	1.3	42.8*	11.8	24.2
CC(C)c1ccc(NC(=O)C2C3C=CC4(O3)C2C(=O)N(C2CCCCC2)C4C(=O)NC2CCCCC2)cc1 (configuration not stated)	10.2	0.0	14.2	0.9	9.0
O=C(c1cscn1)N1CCC2(CC1)CC1(CO2)Nc2ccccc2-n2cccc21 (configuration not stated)	-68.2	94.2*	71.4*	-4.6	-14.5
O=C(CN(C(=O)CCC(=O)Nc1ccccn1)c1cccc(F)c1)NCc1ccc(F)cc1	32.8*	8.8	13.8	8.1	10.5
COC(=O)c1cccc(Nc2c(-c3ccc(OC)cc3)nc3cnccn23)c1	-121.7	-42.2	-52.6	-42.1	-35.9
Cn1cc(S(=O)(=O)Nc2cnn(Cc3cccc(Cl)c3)c2)cn1	8.5	77.0*	31.2*	7.7	11.5
CCOC(=O)C1CCN(C(=O)Cn2c(=O)cc(C)c3c(-c4ccccc4)nn(-c4ccccc4)c32)CC1	33.9*	7.4	10.0	-6.8	-3.3
Cc1nc2nc(CN(C(=O)C(C)C)c3ccccc3)nn2c(C)c1Cl	0.5	-3.7	-3.3	0.0	-2.4
Cc1ccccc1NC(=O)CSc1nc(-c2ccccc2)nc2c1COC(C)(C)C2	-1.4	2.4	3.4	1.3	5.2
COc1ccccc1NC(=O)C1=C(C)Nc2nc(-c3ccc(N(C)C)cc3)nn2C1c1ccncc1 (configuration not stated)	30.0*	7.4	40.3*	3.4	14.5
CCOc1ccccc1C(=O)Nc1ccc2c(c1)Sc1ncccc1C(=O)N2C	-0.1	-2.2	53.0*	40.2*	-15.0
O=C1c2ccccc2C2(CCCC2)C(=O)N1Cc1ccccc1	5.9	49.3*	33.2*	14.2	9.3
SMILES	USP30 inh	USP8 block	USP17 block	USP28 block	OTUD3 inh
O=C(Nc1cnc(N2CCCCCC2)nc1)c1ccc(F)cc1	1.3	11.2	-1.3	4.2	-6.8
O=S(=O)(c1ccc(F)cc1)N1CCCC1c1ccnc(Nc2cnccn2)n1 (configuration not stated)	72.5*	-0.1	47.1*	45.4*	12.4
O=C(C1CC1)N1CCCC(Cc2cc(-c3ccccc3)no2)(C(=O)O)C1 (configuration not stated)	17.4	0.0	1.4	0.8	8.5
O=C(NCC1CC1)c1ncn2c1CN(CC1CC1)S(=O)(=O)c1ccccc1-2	33.8*	-4.2	3.9	11.4	13.2
Cc1nc(-c2ccccc2)sc1C(=O)NCc1ccc2c(c1)OCO2	21.0	-1.7	-0.3	5.6	0.3
COCCN1C(=O)c2[nH]nc(-c3ccccc3O)c2C1c1cccc(OCc2ccccc2)c1 (configuration not stated)	27.2	64.7*	25.0	12.0	-5.0
COc1cc(O)c2c(c1)C1=CC(=O)C(O)=C[C@]1(C)OC2=O	47.9*	14.3	45.8*	36.4*	41.1*
COc1ccccc1CC(=O)NCc1ccc(-c2ncncc2-c2cc(C)no2)cc1	28.0	11.6	19.3	17.0	21.3
O=C(c1cc2occc2c(Nc2ccc(F)cc2)n1)N1CCN(c2ccccn2)CC1	26.8	1.3	33.7*	13.1	6.2
N#Cc1ccc(OCC(=O)Nc2ccc(-c3cn4ccsc4n3)cc2)cc1	-5.9	46.0*	18.2	-25.2	-40.8
